# Screening data as filed in PubChem.
# The list is not random: actives were taken first. Their share in the collection is about 11%.
# G9a block: G9a (human) methyltransferase inhibition; G9a H3K9 monomethylation, AlphaScreen, 2 h; Potency, µM (highest dose often 102 µM), hits mostly inhibitors; actives 8.8% (n = 350,000); AID 504332; also: nearly all actives have a fitted effect of over 75% in size
# Target sequence (Q96KQ7 913-1193 limits assumed): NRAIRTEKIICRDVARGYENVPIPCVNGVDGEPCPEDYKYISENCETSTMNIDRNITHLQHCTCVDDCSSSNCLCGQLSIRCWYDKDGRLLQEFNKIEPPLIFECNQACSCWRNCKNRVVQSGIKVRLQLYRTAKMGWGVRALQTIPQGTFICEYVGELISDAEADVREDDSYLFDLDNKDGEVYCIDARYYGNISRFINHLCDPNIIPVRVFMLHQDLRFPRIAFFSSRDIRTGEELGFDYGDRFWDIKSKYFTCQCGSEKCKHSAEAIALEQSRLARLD
#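 Compounds were preincubated with 20 nM G9a for 15 min, after which biotinylated H3K9 peptide (500 nM) and SAM (20 uM) started a 2 h room-temperature reaction. Monomethylated product was quantified by antibody-based AlphaScreen chemiluminescence.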
# Sfp inh: Sfp phosphopantetheinyl transferase inhibition; Q9F4F7; Biochemical Sfp PPTase activity, qHTS; Potency, µM, actives largely listed as inhibitors; actives 3.5% (n = 310,000); AID 1490;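 also: the enzyme is Sfp with the accession as filed and its product quenches rhodamine fluorescence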
#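 Fluorescence-quenching assay with 15 nM Sfp, 5 uM rhodamine-CoA and 12.5 uM BHQ-2-labelled ybbR peptide in pH 7.6 Hepes/MgCl2 buffer. Enzyme was pre-incubated with compound for 15 min at room temperature. Rate was taken from the 30-min fluorescence change (525/598 nm).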
# Coupling enz: inhibits coupling enzyme system, counter-screen for aldolase hits. coupling enzyme system counterscreen, AmpLite Red fluorescence. activity change, negative = inhibition, % at 58.2 µM, hits read low. actives 0.67% (n = 290,000). AID 2472; in the data active = activity change below about -30%
#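 Compounds tested against the coupling enzymes alone at 57.5 uM final; readout was AmpLite Red fluorescence (525/598 nm) after 20 min at RT.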
# Tau FP inhib: tau fibrillization inhibition (FP). P10636. K18 P301L tau heparin fibrillization, Alexa594 FP, 6 h. Potency, µM (highest dose often 57.7 µM), actives largely listed as inhibitors. actives 0.39% (n = 280,000). AID 1468; also: nearly all actives have a fitted effect of over 55% in size
# Target sequence (P10636 561-689 P618L limits assumed): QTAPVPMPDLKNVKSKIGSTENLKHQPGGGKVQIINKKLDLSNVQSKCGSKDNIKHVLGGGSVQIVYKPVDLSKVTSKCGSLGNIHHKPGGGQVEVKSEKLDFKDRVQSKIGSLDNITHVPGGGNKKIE
#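 Human K18 P301L fragment (15 uM unlabeled plus 0.24 uM Alexa 594-labeled) in 100 mM sodium acetate pH 7 with compound, aggregation induced by 20 uM heparin for 6 hr at 37 C. ThT (30 uM) added for 1 hr, then Alexa 594 FP read.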
# Tau ThT inhib: blocks human tau fibril formation measured by thioflavin T; P10636; recombinant tau K18 P301L, heparin-induced fibrillization, ThT fluorescence; Potency, µM (doses to about 57.4 µM), most hits filed as inhibitors; actives 2.1% (n = 270,000); AID 1460; also: nearly all actives have a fitted effect of over 55% in size
#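 Heparin-induced fibrillization of the P301L-mutant K18 repeat-domain fragment of human tau was followed by ThT binding in quantitative high-throughput format.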
# Tau fluor counter: counter-screen for tau fibril formation inhibitors; Potency, µM (top dose mostly 57.7 µM); AID 1463; actives 0.93% (n = 280,000); tau K18 P301L Alexa594 fluorescence, heparin fibrillization; also: nearly all actives have a fitted effect of over 55% in size
#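 Human tau K18 P301L (15 uM unlabeled, 0.24 uM Alexa 594-labeled) in 100 mM sodium acetate pH 7 with 20 uM heparin, 6 hr at 37 C. ThT 30 uM added, 1 hr ambient; Alexa 594 FP and total fluorescence read at 555/632 nm.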
# A number is an active result; - = inactive; ? = inconclusive; . = not tested or not shown; [ ] = dose if it differs, or a comment. Unless noted, calls follow the shape of the dose curve; as a rule, active = well fitted curve in the direction sought with a large enough effect; inconclusive = small, poorly fitted or top-dose-only effect, or another doubt; inactive = no such curve, though single readings can be large; an effect the other way counts as inactive or inconclusive.
SMILES,G9a block,Sfp inh,Coupling enz,Tau FP inhib,Tau ThT inhib,Tau fluor counter
CC(=O)Nc1ccc(/C=C/c2nc(-c3ccccc3O)n(-c3ccccc3)n2)cc1,-,.,.,?,-,-
COC(=O)CN1C(=O)CSc2ccc(S(=O)(=O)Nc3ccc(F)c(Cl)c3)cc21,?,.,.,-,-,-
CC(C)(C)NC(=O)C(=O)NNC(=O)c1ccco1,-,79µM,-,-,-,-
CCCOc1ccc(C2C(=O)N(C3CCCCCC3)CC(=O)N2CCCOCC)cc1OC (centres undefined),-,.,.,-,-,-
Cc1c(Cc2ccc3c(c2)OCO3)sc(NC(=O)C(C)(C)C)c1C#N,-,-,-,-,-,-
Cc1oc2ccc(O)c(CN3CCOCC3)c2c1C(=O)Nc1ccc(C(C)C)cc1,-,.,.,-,?,?
Cc1csc(NS(=O)(=O)c2ccc(Cl)cc2)n1,-,-,-,.,.,.
CCOC(=O)c1c(C)[nH]c(O)c1C=Nc1ccc(C(F)(F)F)cc1,45µM,-,-,-,?,-
CCOC(=O)N1CCC(NC(=O)c2cnn(-c3ccc(C)cc3)c2-n2cccc2)CC1,-,.,.,-,-,-
COc1ccc(CCNC(=O)c2cnn(-c3ccc(F)cc3)c2C2CCN(C(=O)OC(C)(C)C)CC2)c(OC)c1,-,.,.,-,?,-
CC(=O)Nc1ccc(NC(=O)c2ccc3c(c2)N(Cc2cccc(Cl)c2)C(=O)c2ccccc2S3=O)cc1 (centres undefined),-,.,.,?,-,?
Cc1ccc(NC(=O)CCn2c(=O)c3cccn3c3ccccc32)cc1Cl,-,.,.,-,-,-
N#Cc1cc(Sc2ccccn2)c([N+](=O)[O-])cc1C#N,-,56µM,-,-,14µM,?
O=C1c2ccccc2C(=O)N1OS(=O)(=O)c1ccc(F)cc1,2.24µM,8.91µM,-,.,.,.
Cc1ccc(C)c(Nc2nnc(-c3ccc(C)c(S(=O)(=O)N4CCN(C)CC4)c3)c3ccccc23)c1,13µM,.,.,-,-,-
O=[N+]([O-])c1ccccc1/C=C/C=N/n1c(-c2ccc(Cl)cc2)n[nH]c1=S,6.31µM,-,-,-,?,-
COc1ccc(C(=O)NC2CCCc3c2cnn3-c2cc(F)cc(F)c2)c(OC)c1OC (centres undefined),-,-,-,.,.,.
Cc1ccccc1Cn1cc(NC(=O)c2nn(C)cc2Cl)cn1,-,-,-,-,-,-
CCCCCCCCCCOC(=O)Cn1c(COc2ccc(Cl)cc2)[n+](C)c2ccccc21,?,25.1µM,-,.,.,.
CC(=O)c1cccc(N=Cc2c(O)ccc3ccccc23)c1,1.58µM,-,-,.,.,.
CC(C)CN1CCC(C(=O)N2CCN(c3ccccc3F)CC2)CC1,10µM,-,-,-,-,-
O=C(NCc1ccccc1)C12CC3CC(CC(C3)C1)C2,31.6µM,-,-,-,-,-
CCOc1ccc(C(=O)/C=C/c2cn(CN3CCN(C)CC3)c3ccccc23)cc1,-,?,-,-,?,13µM[quencher]
C#CCSc1nc2sc3c(c2c(=O)n1C)CCC3,45µM,-,-,.,.,.
CCOC(=O)C(=O)CC(=O)c1ccc2c(c1)OCCO2,20µM,-,-,-,-,-
SMILES,G9a block,Sfp inh,Coupling enz,Tau FP inhib,Tau ThT inhib,Tau fluor counter
Nc1nc(-c2ccc3c(c2)CCCC3)c(CC(=O)O)s1,50µM,-,-,.,.,.
Cc1c(Cl)cccc1NC(=O)Cn1c(=O)cc(C)c2c(C)nn(-c3cccc(F)c3)c21,-,.,.,-,-,-
CNC(=S)NNc1ccccc1[N+](=O)[O-],3.5µM,2.5µM,-,-,?,-
CNCCCOc1cccc(Oc2ccccc2)c1,.,-,-,-,-,-
O=C(O)CCC(=O)NNc1ncnc2ccccc12,-,56µM,-,-,-,-
COc1ccc(OCCOCCN2CCN(C)CC2)cc1,22µM,?,-,.,.,.
